Source: PubChem BioAssay (NCI)
This is part of a sample that, as a whole, favours compounds with a hit. Of some 79,000 tested, about 15% had one in any assay. Activity calls are given as the source filed them. Cut-off read from the data, not from the text of the source: active = growth inhibition above about 70%; inactive = the rest.

Assays:
[1] = NCI Yeast Anticancer Drug Screen. Data for the wt2 strain (AID 169);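 note: 0% = growth of vehicle-treated yeast cultures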; conditions: S. cerevisiae wt2 strain growth inhibition, active compounds read high
How it was run: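 Against vehicle-treated controls, the growth of yeast exposed to each compound was compared, and the inhibition was recorded.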

[2] = NCI Yeast Anticancer Drug Screen. Data for the mlh1 strain (AID 171);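 note: 0% = growth of vehicle-treated control cultures of the same strain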; conditions: S. cerevisiae mlh1 strain growth inhibition, active compounds read high
How it was run: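 Measured: yeast growth. Reference: vehicle-treated controls. Organism: strain with a defined alteration affecting DNA damage repair or cell cycle control, treated with compound.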

[3] = NCI Yeast Anticancer Drug Screen. Data for the sgs1 strain (AID 173);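 note: 0% = growth of vehicle-only control cultures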; conditions: S. cerevisiae sgs1 mutant, active compounds read high
How it was run: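 Each compound was added to cultures of the altered yeast strain. Growth was recorded, and inhibition was derived by comparison with vehicle controls.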

[4] = NCI Yeast Anticancer Drug Screen. Data for the mlh1 rad18 strain (AID 175); conditions: S. cerevisiae mlh1 rad18 strain growth inhibition, active compounds read high
How it was run: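 Genetically defined yeast (DNA repair-deficient) exposed to compounds; growth inhibition determined relative to vehicle.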

[5] = NCI Yeast Anticancer Drug Screen. Data for the rad52 strain (AID 147);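 note: 0% = growth of vehicle-treated control cultures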; conditions: S. cerevisiae rad52 mutant growth inhibition, active compounds read high
How it was run: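 The repair-mutant yeast strain was incubated with compounds, then growth was read and inhibition derived relative to vehicle.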

[6] = NCI Yeast Anticancer Drug Screen. Data for the wt1 strain (AID 149);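 note: 0% = growth of vehicle-treated wt1 cultures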; conditions: S. cerevisiae wt1 strain (SPY 50644) growth inhibition, active compounds read high
How it was run: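 The wt1 strain was treated with compounds, and growth was compared with vehicle-treated cultures to give inhibition.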

[7] = NCI Yeast Anticancer Drug Screen. Data for the rad50EPP+ strain (AID 151);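 note: 0% = growth of vehicle-treated control cultures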; conditions: S. cerevisiae rad50 mutant strain, active compounds read high
How it was run: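 Vehicle-normalised growth inhibition; rad50EPP+ yeast strain, altered in DNA damage repair, compound-treated.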

[8] = NCI Yeast Anticancer Drug Screen. Data for the mgt1 strain (AID 153); conditions: S. cerevisiae mgt1 mutant growth inhibition, active compounds read high
How it was run: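 Vehicle-normalized growth inhibition is determined in mgt1 yeast, a strain selected for a defined alteration in DNA repair or cell cycle control.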

[9] = NCI Yeast Anticancer Drug Screen. Data for the rad50 strain (AID 155);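 note: 0% = growth of vehicle-only cultures of the same strain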; conditions: S. cerevisiae rad50 strain growth inhibition, active compounds read high
How it was run: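 Cells are treated with compound, grown, and their growth is then scored against vehicle-only cultures of the same repair-deficient yeast strain.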

[10] = NCI Yeast Anticancer Drug Screen. Data for the mec2-1 strain (AID 157); conditions: S. cerevisiae mec2-1 strain, active compounds read high
How it was run: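 Mutant yeast (mec2-1) grown with compound; growth inhibition relative to vehicle control reported.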

[11] = NCI Yeast Anticancer Drug Screen. Data for the rad14 strain (AID 159);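 note: 0% = growth of vehicle-treated control cultures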; conditions: S. cerevisiae rad14 strain growth inhibition, active compounds read high
How it was run: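 Readout: yeast growth inhibition, referenced to vehicle-only cultures. Strain bears a defined alteration in DNA damage repair.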

[12] = NCI Yeast Anticancer Drug Screen. Data for the sgs1 mgt1 strain (AID 161);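 note: 0% = growth of cultures given vehicle only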; conditions: S. cerevisiae sgs1 mgt1 strain, active compounds read high
How it was run: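 Yeast cells carrying a defined DNA-repair defect were exposed to test compounds. Growth inhibition was measured relative to vehicle-treated controls.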

[13] = NCI Yeast Anticancer Drug Screen. Data for the CLN2oe strain (AID 163);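 note: 0% = growth of vehicle-only control cultures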; conditions: S. cerevisiae CLN2oe strain, active compounds read high
How it was run: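 Compounds are applied to yeast harbouring a defined cell-cycle control change; reduced growth compared with vehicle-treated controls gives the value.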

[14] = NCI Yeast Anticancer Drug Screen. Data for the cln2 rad14 strain (AID 165);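 note: 0% = growth equal to vehicle treated cultures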; conditions: S. cerevisiae cln2 rad14 strain, active compounds read high
How it was run: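 Readout is yeast growth inhibition versus vehicle-treated controls, using a strain with cln2 and rad14 alterations exposed to compound.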

[15] = NCI Yeast Anticancer Drug Screen. Data for the bub3 strain (AID 167); conditions: S. cerevisiae bub3 mutant strain, active compounds read high
How it was run: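 Part of a panel of yeast mutants defective in DNA damage repair or cell cycle regulation. Each strain is grown with compound, and inhibition is calculated relative to solvent-treated cultures.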

[16] = NCI Yeast Anticancer Drug Screen. Data for the rad18 strain (AID 177); conditions: S. cerevisiae rad18 mutant growth inhibition, active compounds read high
How it was run: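 Vehicle-treated cultures served as the baseline for scoring compound-induced growth inhibition in DNA-repair-mutant yeast.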

[17] = at 5.0 µM (retest, dose inferred, filed as 0.5)
[18] = at 50.0 µM (retest, dose inferred, filed as 5.0)

Measured: growth inhibition

Nc1ccc2c(=S)c3ccccc3[nH]c2c1
inactive: [1]; at 1.2 µM -7% | [1]; at 3.7 µM -1% | [1]; at 11.0 µM 1% | [1]; at 33.0 µM 49% | [2]; at 1.2 µM -2% | [2]; at 3.7 µM 9% | [2]; at 11.0 µM -2% | [2]; at 33.0 µM 27% | [2]; at 100.0 µM 61% | [3]; at 1.2 µM 17% | [3]; at 3.7 µM 18% | [3]; at 11.0 µM 20% | [3]; at 33.0 µM 24% | [3]; at 100.0 µM 59% | [4]; [17] 6% | [4]; [18] 64%
active: [1]; at 100.0 µM 83%

Clc1c(Cl)c(Cl)c2c(nnn2C2CCCO2)c1Cl (stereo not drawn)
inactive: [5]; at 1.2 µM 10% | [5]; at 3.7 µM 19% | [5]; at 11.0 µM 24% | [5]; at 33.0 µM 33% | [5]; at 100.0 µM 58% | [6]; at 1.2 µM 0% | [6]; at 3.7 µM -1% | [6]; at 11.0 µM -5% | [6]; at 33.0 µM 11% | [6]; at 100.0 µM 46% | [7]; at 1.2 µM -32% | [7]; at 3.7 µM -10% | [7]; at 11.0 µM -9% | [7]; at 33.0 µM -4% | [7]; at 100.0 µM 35% | [8]; at 1.2 µM -24% | [8]; at 3.7 µM -9% | [8]; at 11.0 µM -5% | [8]; at 33.0 µM -1% | [9]; at 1.2 µM 5% | [9]; at 3.7 µM -1% | [9]; [17] 4% | [9]; at 11.0 µM 6% | [9]; at 33.0 µM 14% | [9]; [18] 38% | [9]; at 100.0 µM 48% | [10]; at 1.2 µM 2% | [10]; at 3.7 µM -1% | [10]; [17] 12% | [10]; at 11.0 µM 10% | [10]; at 33.0 µM 8% | [10]; [18] 48% | [11]; at 1.2 µM -11% | [11]; at 3.7 µM -8% | [11]; at 11.0 µM -1% | [11]; at 33.0 µM 12% | [12]; [17] -1% | [13]; at 1.2 µM -11% | [13]; at 3.7 µM 1% | [13]; at 11.0 µM 0% | [13]; at 33.0 µM 9% | [13]; at 100.0 µM 33% | [14]; [17] 8% | [14]; [18] 62% | [15]; at 1.2 µM -7% | [15]; at 3.7 µM -8% | [15]; [17] 18% | [15]; at 11.0 µM -22% | [15]; at 33.0 µM 11% | [15]; [18] 60% | [15]; at 100.0 µM 50% | [1]; at 1.2 µM -14% | [1]; at 3.7 µM -2% | [1]; at 11.0 µM 6% | [1]; at 33.0 µM 60% | [4]; [17] 7% | [4]; [18] 45% | [16]; at 1.2 µM -15% | [16]; at 3.7 µM -4% | [16]; at 11.0 µM 2% | [16]; at 33.0 µM 14% | [16]; at 100.0 µM 54%
active: [8]; at 100.0 µM 75% | [9]; at 50.0 µM 78.3% | [10]; at 50.0 µM 85.2% | [10]; at 100.0 µM 76% | [11]; at 100.0 µM 75% | [12]; [18] 80% | [12]; at 50.0 µM 78% | [14]; at 50.0 µM 74.8% | [15]; at 50.0 µM 83.2% | [1]; at 100.0 µM 97% | [4]; at 50.0 µM 83.8%

O=C(CCc1ccccc1)ON1C(=S)C(c2ccccc2)(c2ccccc2)N=C1Sc1ccccc1
active: [9]; [17] 91% | [9]; [18] 96% | [10]; [18] 94% | [15]; at 50.0 µM 78.7% | [4]; [18] 86% | [4]; at 50.0 µM 88.8%
inactive: [5]; at 1.2 µM 13% | [5]; at 3.7 µM 9% | [5]; at 11.0 µM 19% | [5]; at 33.0 µM 23% | [5]; at 100.0 µM 36% | [6]; at 1.2 µM 6% | [6]; at 3.7 µM 6% | [6]; at 11.0 µM 13% | [6]; at 33.0 µM 14% | [6]; at 100.0 µM 17% | [7]; at 1.2 µM 0% | [7]; at 3.7 µM -6% | [7]; at 11.0 µM 1% | [7]; at 33.0 µM 7% | [7]; at 100.0 µM 5% | [8]; at 1.2 µM 44% | [8]; at 3.7 µM 50% | [8]; at 11.0 µM 51% | [8]; at 33.0 µM 54% | [8]; at 100.0 µM 56% | [9]; at 1.2 µM 36% | [9]; at 3.7 µM 34% | [9]; at 11.0 µM 31% | [9]; at 33.0 µM 29% | [9]; at 50.0 µM 50% | [9]; at 100.0 µM 28% | [10]; at 1.2 µM 22% | [10]; at 3.7 µM 14% | [10]; [17] 23% | [10]; at 11.0 µM 6% | [10]; at 33.0 µM 7% | [10]; at 50.0 µM 61% | [10]; at 100.0 µM 26% | [11]; at 1.2 µM 20% | [11]; at 3.7 µM 20% | [11]; at 11.0 µM 27% | [11]; at 33.0 µM 21% | [11]; at 100.0 µM 36% | [12]; [17] -22% | [12]; [18] 37% | [12]; at 50.0 µM 56.6% | [13]; at 1.2 µM 4% | [13]; at 3.7 µM -8% | [13]; at 11.0 µM -4% | [13]; at 33.0 µM 19% | [13]; at 100.0 µM 57% | [14]; [17] -2% | [14]; [18] 35% | [14]; at 50.0 µM 45.9% | [15]; at 1.2 µM 6% | [15]; at 3.7 µM -10% | [15]; [17] -1% | [15]; at 11.0 µM -5% | [15]; at 33.0 µM -7% | [15]; [18] 32% | [15]; at 100.0 µM 22% | [1]; at 1.2 µM 1% | [1]; at 3.7 µM -4% | [1]; at 11.0 µM 0% | [1]; at 33.0 µM 14% | [1]; at 100.0 µM 44% | [2]; at 1.2 µM 44% | [2]; at 3.7 µM 50% | [2]; at 11.0 µM 51% | [2]; at 33.0 µM 54% | [2]; at 100.0 µM 56% | [3]; at 1.2 µM 43% | [3]; at 3.7 µM 44% | [3]; at 11.0 µM 46% | [3]; at 33.0 µM 49% | [3]; at 100.0 µM 56% | [4]; [17] 28% | [16]; at 1.2 µM 21% | [16]; at 3.7 µM 19% | [16]; at 11.0 µM 10% | [16]; at 33.0 µM 21% | [16]; at 100.0 µM 40%
